Giardia killer = Giardia lamblia killing; Giardia lamblia trophozoite viability; activity change, % at 7.66 µM, hits read low; 340,000 compounds, 0.15% hits; AID 540267; in the data active = activity change below about -80%; inconclusive = between about -30% and that limit;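 also: parasites exposed to compound for two days anaerobically before the ATP read; % is scaled to controls: 0 for no effect and ±100 for the full control effect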
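Compounds were tested on trophozoites seeded at 100 cells/well and held 48 hrs at 37 deg C anaerobically. An ATP-based luminescent kit measured the remaining live cells.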
BRCA1 expr act = increases BRCA1 expression. MCF7-BRCA1-FFLuc reporter, luminescence, 48 h; response scale: scaled: vehicle 0%, 10 µM genistein 100%. Potency, µM (highest dose often 46.1 µM), for the others: at the highest dose activation, most hits filed as activators. 380,000 compounds, 1.1% hits. AID 624202; also: potency is read from the fitted curve at half-maximal effect; nearly all actives have a fitted effect of over 80% in size
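MCF7-BRCA1-FFLuc, 2000 cells/well; 2 h attach, 37 °C/5% CO2; compound 48 h; luciferase substrate 15 min; luminescence end-point. Norm. to genistein 10 microM max activation and DMSO; concentration-response curves fitted.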
p53 reactivator = mutant p53 re-activation in reporter cells; H1299 p53-A138V BP100-luciferase reporter, luminescence, 24 h; Potency, µM (highest dose often 92.2 µM), for the others: at the highest dose activity change, positive = activation, usual class: activators; 320,000 compounds, 0.063% hits; AID 504706; also: potency is read from the fitted curve at half-maximal effect; % of control where 0% means no effect; nearly all actives have a fitted effect of over 45% in size
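p53-null H1299 cells stably carrying temperature-sensitive p53-A138V and a BP100-luciferase reporter were pinned with compounds (4-point, 1:5 series) and held 24 hrs at 37 deg C. Luminescence was read 10 min after detection reagent.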
VP16 counter = Gal4-VP16 reporter inhibition counter-screen; 310,000 compounds, 3.5% hits; Drosophila S2 Gal4-VP16 UAS-luciferase, luminescence, 20 h; Potency, µM (titrated, usually from 53.6 µM), inactives show top-dose activity, negative = inhibition, actives largely listed as inhibitors;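 also: Gal4-VP16 expression switched on by copper sulfate through the metallothionein promoter; potency is read from the fitted curve at half-maximal effect; % is scaled to controls: 0 for no effect and ±100 for the full control effect; nearly all actives have a fitted effect of over 50% in size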
RORg inh = blocks mouse ROR gamma transcriptional activity | AID 2551 | P51450 | Drosophila S2 Gal4-RORgamma UAS-luciferase reporter, 20 h | 310,000 compounds, 5.4% hits | Potency, µM (top dose mostly 53.6 µM), inactives show at the top dose activity change, negative = inhibition, usual class: inhibitors; also: potency is read from the fitted curve at half-maximal effect; % is scaled to controls: 0 for no effect and ±100 for the full control effect; nearly all actives have a fitted effect of over 60% in size
Target sequence (P51450 whole entry, looked up, the tested form may be a part): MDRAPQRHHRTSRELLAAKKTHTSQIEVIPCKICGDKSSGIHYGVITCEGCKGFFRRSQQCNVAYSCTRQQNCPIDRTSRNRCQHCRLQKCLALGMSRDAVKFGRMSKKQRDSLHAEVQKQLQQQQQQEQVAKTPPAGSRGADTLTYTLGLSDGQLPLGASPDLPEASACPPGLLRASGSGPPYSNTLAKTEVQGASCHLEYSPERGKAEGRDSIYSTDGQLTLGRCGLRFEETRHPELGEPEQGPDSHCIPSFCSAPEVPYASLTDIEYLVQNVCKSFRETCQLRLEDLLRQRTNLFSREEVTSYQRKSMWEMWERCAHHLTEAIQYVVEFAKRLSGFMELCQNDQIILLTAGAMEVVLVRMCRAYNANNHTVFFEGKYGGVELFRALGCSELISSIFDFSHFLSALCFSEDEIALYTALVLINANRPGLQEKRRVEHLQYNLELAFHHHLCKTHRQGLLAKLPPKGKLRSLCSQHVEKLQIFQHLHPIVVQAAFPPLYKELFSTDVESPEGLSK
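Compounds are pin-transferred onto Drosophila Schneider cells expressing a copper-inducible Gal4–ROR gamma transactivation domain fusion. After 1 hr, copper sulfate is added to 700 uM final; luciferase is read 20 hr later.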
ELG1 repair inh = ELG1-dependent DNA repair inhibition; HEK293T ELG1-luciferase reporter, luminescence, 16 h; DNA damage induced by 5-fluorouridine; Potency, µM (top dose mostly 46.1 µM), inactives show at the highest dose activity change, negative = inhibition, usual class: inhibitors; 330,000 compounds, 2.3% hits; also: potency is read from the fitted curve at half-maximal effect; % is scaled to controls: 0 for no effect and ±100 for the full control effect; nearly all actives have a fitted effect of over 55% in size
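Luminescence from the luciferase reporter, measured 30 min after ONE-Glo reagent at room temperature, was the read-out. Beforehand, 2,000 cells per well were exposed for 16 hr at 37 °C to 5-fluorouridine together with compound or vehicle.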
Active calls of the source: *; ? = inconclusive; . = not tested or not shown; [ ] = dose if it differs, or a comment. Hits are enriched below; roughly 7.6% of the tested compounds scored in any of these assays. Unless noted, calls follow the shape of the dose curve; as a rule, active = well fitted curve in the direction sought with a large enough effect; inconclusive = small, poorly fitted or top-dose-only effect, or another doubt; inactive = no such curve, though single readings can be large; an effect the other way counts as inactive or inconclusive.

SMILES | Giardia killer | BRCA1 expr act | p53 reactivator | VP16 counter | RORg inh | ELG1 repair inh
Cc1c(C(N)=O)c(N)c(C(=O)c2ccccc2)n1-c1ccccc1 | -3 | -1% | -4% | 3% | 11% | -20%
CC1=NN(C(=O)c2csc(C)c2C)C(O)(C(F)(F)F)C1 (configuration not stated) | -11 | -8% | ? | 4.5µM* | 5.6µM* | 15%
COc1ccccc1NS(=O)(=O)c1cccc(C(=O)OCC(=O)Nc2cc(C)on2)c1 | 1 | 0% | 7% | -25% | 11µM* | -17%
CS(=O)(=O)c1ccc2nc(NC(=O)CCS(=O)(=O)c3ccccc3)sc2c1 | -13 | -84% | -11% | ? | 18µM* | -8%
COc1cccc(C2(O)CC(C(F)(F)F)=NN2C(=O)c2ccccn2)c1 (configuration not stated) | -12 | 104% | 6% | 6.3µM* | 1.6µM* | ?
Cc1ccc2c(Br)cc(Br)c(O)c2n1 | . | . | . | 0.71µM* | 0.25µM* | .
Cc1ccc(NC(=O)c2cccc(C(=O)Nc3ccc(C)cc3C(=O)O)c2)c(C(=O)O)c1 | 26 | 1% | 5% | -14% | -18% | ?
COC(=O)[C@@]1(Cc2ccc(OC)cc2)[C@H]2c3cc(C(=O)N4CCCC4)n(Cc4cc(F)cc5c4OCOC5)c3C[C@H]2CN1C(=O)c1ccccc1 | . | . | . | ? | 25% | .
CCc1ccccc1NC(=S)N(CCN1CCOCC1)Cc1ccccc1F | 15 | -30% | 1% | -6% | 16µM* | 2%
COc1ccc(C(=O)Cn2cnc3ccccc3c2=O)cc1 | -3 | ? | ? | ? | -13% | ?
CC(C)=CCSc1nnc(CCNC(=O)OC(C)(C)C)o1 | -13 | 7% | 9% | 5% | 26% | 14%
Cc1cccc(NC(=O)c2nc[nH]c2C(=O)N[C@@H](C)C(=O)OCc2ccccc2)c1 | 8 | -1% | 5% | 13µM* | 8.9µM* | -3%
FC(F)(F)c1cccc(NC(=S)N2CCN(c3ccccc3)CC2)c1 | -4 | 10% | 3% | 0% | ? | ?
O=C1CSC(=S)N1/N=C/c1ccc2c(c1)OCCO2 | -11 | 62% | 11% | -5% | -45% | -2%
CC(C)c1nnc(NC(=O)c2cnccn2)s1 | -5 | 39% | 26% | ? | ? | ?
CCc1ccc(CNc2ccc3c(c2)ncn3CC)cc1 | 0 | 6.3µM* | ? | ? | -41% | ?
N#CC(c1ccncc1)(c1ncc(C(F)(F)F)cc1Cl)N1CCOCC1 (configuration not stated) | -2 | -5% | -5% | -9% | 9% | -6%
CC1CCN(CCCNC(=O)CN2C(=O)CSc3ccc(S(=O)(=O)N4CCC(C)CC4)cc32)CC1 | 20 | -18% | -3% | 2% | -10% | ?
O=C(Nc1nccs1)c1ccc2c(c1)OCO2 | 6 | 8.9µM* | ? | 4% | -42% | ?
CC(C)(C)C1CCC2(CC1)NC(=S)N(c1ccccc1)N2 (configuration not stated) | 0 | -21% | ? | 16µM* | 10µM* | ?
Cc1ccc(C)c(NC(=O)Cn2c(=O)n(-c3ccc(CC(=O)NCC4CCCO4)cc3)c(=O)c3ccccc32)c1 (configuration not stated) | . | 4% | -1% | -16% | 30% | 2%
O=C(CCOc1ccccc1F)N1CCN(c2ccccc2O)CC1 | 6 | 11µM* | 13% | 17%[10 µM] | ? | ?
S=C(NCCc1cnc[nH]1)NC1CCCC1 | -8 | 2% | 5% | -9% | -14% | 10%
C/C(=C\C(=O)Nc1nccs1)c1ccccc1 | -2 | 8.9µM* | . | 11µM* | 8.9µM* | .
CCN(CC)c1ccc(/C=N/NC(=O)c2cccc(S(=O)(=O)N3CCOCC3)c2)cc1 | -6 | -18% | -1% | ? | 16µM* | ?
c1ccc(Oc2ccc(-c3ccnc4nc(N5CCOCC5)nn34)cc2)cc1 | 0 | 2% | -7% | -3%[10 µM] | ? | 18µM*
O=C(NCc1ccccc1)c1cccc(S(=O)(=O)N2CCOCC2)c1 | -10 | -3% | 2% | 10% | 37% | 0%
O=C(CSc1nc2ccccc2[nH]1)Nc1ccccc1F | 12 | 7% | -5% | -6% | 23% | 0%
Cc1ccc(C(=O)Cn2cnc3ccccc3c2=O)cc1C | -10 | 4.5µM* | . | -2% | -40% | .

Source: PubChem BioAssay
